Common to all, as to experiment: yeast three-hybrid, YBZ-1, SC-Leu-His + 0.5 mM 3-AT, 4 days
Holding throughout (details): tags: N-Gal4 AD-HA kept; label: inside an RPR1-promoter hybrid RNA with tandem MS2 sites; ssRNA

The target in one assay is PUM1 PUF domain R5-RCG (Homo sapiens, UniProt Q14671 828-1176, C1007R;R1008C;Q1011G). The procedure, abridged:
(§1)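 Pumilio-1 PUF domain libraries, randomized (NNK) at the three base-contacting residues of each repeat, were co-expressed with matching RNA elements from a centromeric plasmid in strain YBZ-1 (LexA–MS2 coat fusion, HIS3 reporter). Transformants were plated on SC-Leu (input) and SC-Leu-His + 0.5 mM 3-AT (selection) for four days, and repeat regions were PCR-amplified and Illumina-sequenced. The interaction score is the log2 change in variant frequency from input to selection, with pseudocount 1 where absent.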

A further assay addresses PUM1 PUF domain R5-NSC (Homo sapiens, UniProt Q14671 828-1176, C1007N;R1008S;Q1011C). In outline: as §1
The target of a further assay is PUM1 PUF domain R5-PHL (Homo sapiens, UniProt Q14671 828-1176, C1007P;R1008H;Q1011L). The procedure, abridged: as §1
The target of the next assay is PUM1 PUF domain R5-KQM (Homo sapiens, UniProt Q14671 828-1176, C1007K;R1008Q;Q1011M). The procedure, abridged:
as §1

A further assay has as its target PUM1 PUF domain R5-KGN (Homo sapiens, UniProt Q14671 828-1176, C1007K;R1008G;Q1011N). In outline:
as §1

A further assay concerns the target PUM1 PUF domain R3-RAW (Homo sapiens, UniProt Q14671 828-1176, C935R;R936A;Q939W). The procedure, abridged: as §1
In a further assay the target is T1, PUM1 PUF domain R6-KWT (Homo sapiens, UniProt Q14671 828-1176, N1043K;Y1044W;Q1047T).
T1 sequence: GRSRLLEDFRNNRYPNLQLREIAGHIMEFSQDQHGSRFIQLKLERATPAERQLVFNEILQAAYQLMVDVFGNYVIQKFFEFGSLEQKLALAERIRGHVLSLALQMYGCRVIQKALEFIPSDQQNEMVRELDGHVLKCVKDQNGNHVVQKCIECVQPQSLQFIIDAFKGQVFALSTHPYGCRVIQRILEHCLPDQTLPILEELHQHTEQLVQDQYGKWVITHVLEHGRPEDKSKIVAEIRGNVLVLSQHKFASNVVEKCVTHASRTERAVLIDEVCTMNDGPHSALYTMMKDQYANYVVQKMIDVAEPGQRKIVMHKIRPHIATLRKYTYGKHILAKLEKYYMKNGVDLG
In outline: as §1

The next assay deals with PUM1 PUF domain R1-RTV (Homo sapiens, UniProt Q14671 828-1176, S863R;R864T;Q867V). The procedure, abridged:
as §1

A further assay has as its target PUM1 PUF domain R5-RMM (Homo sapiens, UniProt Q14671 828-1176, C1007R;R1008M;Q1011M). In outline:
as §1

For the next assay, the target named is PUM1 PUF domain R5-RVC (Homo sapiens, UniProt Q14671 828-1176, C1007R;R1008V;Q1011C). The procedure, abridged:
as §1

The next assay has as its target PUM1 PUF domain R4-HNA (Homo sapiens, UniProt Q14671 828-1176, N971H;H972N;Q975A). In outline:
as §1

Another assay concerns the target PUM1 PUF domain R4-PHL (Homo sapiens, UniProt Q14671 828-1176, N971P;Q975L). The procedure, abridged:
as §1

The target in the next assay is PUM1 PUF domain R2-EPW (Homo sapiens, UniProt Q14671 828-1176, N899E;Y900P;Q903W). In outline:
as §1

For a further assay, the target named is PUM1 PUF domain R2-CGI (Homo sapiens, UniProt Q14671 828-1176, N899C;Y900G;Q903I). The procedure, abridged:
as §1

The target of another assay is T2, PUM1 PUF domain R6-RYL (Homo sapiens, UniProt Q14671 828-1176, N1043R;Q1047L).
T2 sequence: T1 sequence with K216R, W217Y, T220L
In outline: as §1

The next assay deals with PUM1 PUF domain R8-RHS (Homo sapiens, UniProt Q14671 828-1176, N1122R;Y1123H;Q1126S). The procedure, abridged:
as §1

A further assay concerns the target T3, PUM1 PUF domain R6-SFM (Homo sapiens, UniProt Q14671 828-1176, N1043S;Y1044F;Q1047M).
T3 sequence: T1 sequence with K216S, W217F, T220M
In outline:
as §1

In a further assay the target is T4, PUM1 PUF domain R6-GFS (Homo sapiens, UniProt Q14671 828-1176, N1043G;Y1044F;Q1047S).
T4 sequence: T1 sequence with K216G, W217F, T220S
The procedure, abridged: as §1

The next assay addresses PUM1 PUF domain R7-RVS (Homo sapiens, UniProt Q14671 828-1176, S1079R;N1080V;E1083S). The procedure, abridged:
as §1

Another assay concerns the target PUM1 PUF domain R8-HWD (Homo sapiens, UniProt Q14671 828-1176, N1122H;Y1123W;Q1126D). In outline: as §1

Positions count from the first letter of the chain named.

As for “GGCUAGAACUAGUGGAUCCCCCGGCGCCCGGCGGCUCGAGCCCGGGUAAGUGUUAAUAGUCUGCAUGCCGCCGGGCGCCAUGCCUGCAGGUCGACUCUAGAAAACAUG”, the binding signal with PUM1 PUF domain R5-RCG is 3.29 log2 enrichment (interaction score); in the assay with PUM1 PUF domain R5-NSC, 4.07 log2 enrichment (interaction score); in the assay with PUM1 PUF domain R5-PHL, 4.46 log2 enrichment (interaction score); with PUM1 PUF domain R5-KQM it was 4.71 log2 enrichment (interaction score); with PUM1 PUF domain R5-KGN, 3.75 log2 enrichment (interaction score).
On to “GGCUAGAACUAGUGGAUCCCCCGGCGCCCGGCGGCUCGAGCCCGGGUAAGUGUAAUUAGUCUGCAUGCCGCCGGGCGCCAUGCCUGCAGGUCGACUCUAGAAAACAUG”, for which the binding signal with PUM1 PUF domain R3-RAW was 4.11 log2 enrichment (interaction score).
For the sequence “GGCUAGAACUAGUGGAUCCCCCGGCGCCCGGCGGCUCGAGCCCGGGUAAGUGCAAAUAGUCUGCAUGCCGCCGGGCGCCAUGCCUGCAGGUCGACUCUAGAAAACAUG”, the binding signal with PUM1 PUF domain R6-KWT is 3.77 log2 enrichment (interaction score).
With “GGCUAGAACUAGUGGAUCCCCCGGCGCCCGGCGGCUCGAGCCCGGGUAAGUGUAAAUGGUCUGCAUGCCGCCGGGCGCCAUGCCUGCAGGUCGACUCUAGAAAACAUG”, in the assay with PUM1 PUF domain R1-RTV, the binding signal is 2.39 log2 enrichment (interaction score).
On to “GGCUAGAACUAGUGGAUCCCCCGGCGCCCGGCGGCUCGAGCCCGGGUAAGUGUCAAUAGUCUGCAUGCCGCCGGGCGCCAUGCCUGCAGGUCGACUCUAGAAAACAUG”, for which the binding signal is 3 log2 enrichment (interaction score) in the assay with PUM1 PUF domain R5-RCG, 2.73 log2 enrichment (interaction score) with PUM1 PUF domain R5-RMM and 2.54 log2 enrichment (interaction score) in the assay with PUM1 PUF domain R5-RVC.
On to “GGCUAGAACUAGUGGAUCCCCCGGCGCCCGGCGGCUCGAGCCCGGGUAAGUGUAUAUAGUCUGCAUGCCGCCGGGCGCCAUGCCUGCAGGUCGACUCUAGAAAACAUG”, for which the binding signal in the assay with PUM1 PUF domain R4-HNA is 4.72 log2 enrichment (interaction score); in the assay with PUM1 PUF domain R4-PHL, 5.92 log2 enrichment (interaction score).
As to “GGCUAGAACUAGUGGAUCCCCCGGCGCCCGGCGGCUCGAGCCCGGGUAAGUGUACAUAGUCUGCAUGCCGCCGGGCGCCAUGCCUGCAGGUCGACUCUAGAAAACAUG”, the values for the binding signal with PUM1 PUF domain R4-HNA and with PUM1 PUF domain R4-PHL were 2.26 log2 enrichment (interaction score) and 3.73 log2 enrichment (interaction score), respectively.
Regarding “GGCUAGAACUAGUGGAUCCCCCGGCGCCCGGCGGCUCGAGCCCGGGUAAGUGUAAAUCGUCUGCAUGCCGCCGGGCGCCAUGCCUGCAGGUCGACUCUAGAAAACAUG”, the binding signal with PUM1 PUF domain R1-RTV is 4.19 log2 enrichment (interaction score).
In the case of “GGCUAGAACUAGUGGAUCCCCCGGCGCCCGGCGGCUCGAGCCCGGGUAAGUGUAAAUUGUCUGCAUGCCGCCGGGCGCCAUGCCUGCAGGUCGACUCUAGAAAACAUG”, the binding signal with PUM1 PUF domain R1-RTV was 3.33 log2 enrichment (interaction score).
Regarding “GGCUAGAACUAGUGGAUCCCCCGGCGCCCGGCGGCUCGAGCCCGGGUAAGUGUAAAGAGUCUGCAUGCCGCCGGGCGCCAUGCCUGCAGGUCGACUCUAGAAAACAUG”, in the assay with PUM1 PUF domain R2-EPW, the binding signal was 3.25 log2 enrichment (interaction score).
As to “GGCUAGAACUAGUGGAUCCCCCGGCGCCCGGCGGCUCGAGCCCGGGUAAGUGUAAAUAGUCUGCAUGCCGCCGGGCGCCAUGCCUGCAGGUCGACUCUAGAAAACAUG”, the binding signal with PUM1 PUF domain R2-CGI is 2.59 log2 enrichment (interaction score); in the assay with PUM1 PUF domain R6-RYL it was 2.68 log2 enrichment (interaction score); with PUM1 PUF domain R5-PHL, 4.35 log2 enrichment (interaction score); with PUM1 PUF domain R8-RHS, 3.91 log2 enrichment (interaction score); in the assay with PUM1 PUF domain R6-SFM it was 2.95 log2 enrichment (interaction score); with PUM1 PUF domain R6-GFS it was 2.76 log2 enrichment (interaction score). Also, in the assay with PUM1 PUF domain R4-PHL, the binding signal was 5.53 log2 enrichment (interaction score).
With “GGCUAGAACUAGUGGAUCCCCCGGCGCCCGGCGGCUCGAGCCCGGGUAAGUUUAAAUAGUCUGCAUGCCGCCGGGCGCCAUGCCUGCAGGUCGACUCUAGAAAACAUG”, the binding signal with PUM1 PUF domain R7-RVS was 3.16 log2 enrichment (interaction score).
On to “GGCUAGAACUAGUGGAUCCCCCGGCGCCCGGCGGCUCGAGCCCGGGUAAGUGUAAGUAGUCUGCAUGCCGCCGGGCGCCAUGCCUGCAGGUCGACUCUAGAAAACAUG”, for which the binding signal with PUM1 PUF domain R3-RAW was 1.15 log2 enrichment (interaction score).
“GGCUAGAACUAGUGGAUCCCCCGGCGCCCGGCGGCUCGAGCCCGGGUAAGCGUAAAUAGUCUGCAUGCCGCCGGGCGCCAUGCCUGCAGGUCGACUCUAGAAAACAUG”: the binding signal with PUM1 PUF domain R8-HWD was 4.23 log2 enrichment (interaction score); with PUM1 PUF domain R8-RHS it was 4.15 log2 enrichment (interaction score).
